# PMK inhibit – S. pneumoniae PMK inhibitors, primary screen, biochemical, mevalonate pathway, pilot trial included; phosphomevalonate kinase (Streptococcus pneumoniae D39); purified PMK, PK/LDH-coupled NADH absorbance 340 nm; inhibition, % at 10 µM; hit rate 0.49% among 65,000; AID 539, 2006;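 active means top-ranked compounds by inhibition in the single 10 µM screen, taking a fixed number of the strongest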;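 further: 0% = full reaction with DMSO carrier and 100% = background rate without enzyme reaction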
# A340 absorber – compound light absorbance at 340 nm, profiling panel, artefact control, biochemical, MLSMR library, data from PS, PMK, MK assays; fold change at 10 µM; AID 708, 2007; compound absorbance at 340 nm, fold over control; 65,000 tested, under 10 active;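 active means at 10 µM dose, initial 340 nm absorbance at least 2 fold that of control wells; inactive means change under 2 fold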;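 further: initial absorbance extrapolated from kinetic A340 decline of NADH oxidation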
# NADH coupling – inhibitors of PK/LDH coupling enzymes, profiling panel, artefact control, biochemical, MLSMR library; IC50, µM (top dose mostly 10 µM), inactives show at the highest dose inhibition; coupled PK/LDH NADH assays, four targets; hit rate 0.02% among 65,000;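 active means single-dose screening hits from any of four coupled enzyme assays that gave an IC50 when retested across doses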;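 further: the DPM-DC format reads NADH fluorescence rather than 340 nm absorbance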
# MK inhibit – S. pneumoniae MK inhibitors, primary screen, biochemical, PK/LDH-coupled NADH absorbance; mevalonate kinase [Streptococcus pneumoniae D39]; purified MK, PK/LDH-coupled NADH absorbance 340 nm; inhibition, % at 10 µM; hit rate 0.48% among 65,000; AID 555, 2006;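 active means ranked among the strongest by inhibition in the single 10 µM screen, a fixed top-ranked set picked for dose follow-up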
# Fluor 339 460 – intrinsic fluorescence of library compounds, ex339/em460 – biochemical, MLSMR library, data from DPM-DC assay, artefact control, profiling panel; compound autofluorescence, ex339/em460 nm, NADH buffer; hits give high values; 1 = no-compound wells, NADH background; fluorescence fold increase at 10 µM; hit rate 5.5% among 65,000; AID 709, 2007;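 active means at 10 µM, mean starting fluorescence two-fold or more over control wells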;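 further: signal is the first read of a kinetic run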
# DPM-DC inhibit – S. pneumoniae DPM-DC inhibitors, primary screen, biochemical, PK/LDH-coupled NADH fluorescence; diphosphomevalonate decarboxylase (Streptococcus pneumoniae D39); purified DPM-DC; calls only at 10 µM; hit rate 0.49% among 65,000;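 active means the 320 compounds with the highest percent inhibition in the single-dose primary screen, excluding strongly autofluorescent ones, cut at about 32% in these data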;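 further: kinetic rate of NADH fluorescence loss reporting ADP formed by the decarboxylase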
# An asterisk follows results filed as active; i = inactive; / = not tested or not shown; + = active, no number; [ ] = remark or other dose. Most compounds without a hit are left out; they make up all but 6.8% or so of the library.
SMILES,PMK inhibit,A340 absorber,NADH coupling,MK inhibit,Fluor 339 460,DPM-DC inhibit
O/N=C1/CCCSc2ccccc21,8,1,4%,4,1.1,i
CCNC(=O)CC1C(=O)N(c2ccc(F)cc2)C(=O)N1Cc1ccccn1 (configuration not stated),1,0.95,4%,11,1.1,i
COc1ccc(-c2nc(C#N)c(NCC3CCCO3)o2)cc1OC (configuration not stated),0,1.1,4%,8,3.9*,/
CCCOc1ccccc1C(=O)N(Cc1ccco1)C1CCS(=O)(=O)C1 (configuration not stated),3,0.96,5%,11,1.1,i
COC(=O)C1=C(C)N(C)C(C)=C(C(=O)OC)C1c1ccc(C(=O)OC)cc1,0,1.1,4%,11,1.1,i
CCN(CC)CCCNC(=O)c1cc(-c2ccc(Cl)c(Cl)c2)on1,14,0.99,6%,3,1.1,i
CCOc1ccc2[nH]c(=O)c(CN(CCOC)C(=O)N3CCOCC3)cc2c1,13,1,4%,1,3*,/
O=C(NCc1ccccc1)c1ccc(COCC(F)(F)F)o1,1,1,1%,2,1.1,i
CCOC(=O)c1cc(CNC(=O)c2c(C)oc3c2CCCC3)c(C)o1,7,1,10%,14,1.2,i
CCOC(=O)c1c(NC(=O)c2cccs2)sc(C(=O)N2CCOCC2)c1C,19,1.1,10%,0,1.4,i
O=C(c1ccc(Cn2cc(Br)cn2)o1)n1cccn1,0,1,2%,7,1.5,i
COCCN(CCOC)C(=O)c1c[nH]c2ccc(S(=O)(=O)N(C)c3ccc(F)cc3)cc2c1=O,18,1,10%,1,2.3*,i
CCc1nnc(NC(=O)CSc2nnc(CSc3nc(C)cc(C)n3)n2CC)s1,2,1.1,3%,12,1,i
NC(=O)CSc1nnc(Cn2c(=O)sc3ccccc32)n1-c1cccc(Cl)c1,7,1,4%,5,0.98,i
Cc1cc(-c2cccnc2)c(C#N)c(SCC#N)n1,3,1,2%,1,1.1,i
CCNC(=O)[C@@H]1CCCN1C(=O)[C@H](CCCN=C(N)N)NC(=O)[C@H](CC(C)C)NC(=O)[C@@H](CC(C)C)NC(=O)[C@H](Cc1ccc(O)cc1)NC(=O)[C@H](CO)NC(=O)[C@H](Cc1c[nH]c2ccccc12)NC(=O)[C@H](Cc1cnc[nH]1)NC(=O)[C@@H]1CCC(=O)N1,0,1,0%,1,1.1,i
C=CCNc1oc(-c2ccc(OCC)cc2)nc1C#N,0,1.1,2%,3,2.3*,/
COc1cc(CNc2ccc3[nH]c(=O)[nH]c3c2)ccc1OCC(=O)NC(C)(C)C,13,0.99,9%,5,4.9*,/
N#CCSc1nc2ccc(N3CCCCC3)cc2c(=O)n1Cc1ccccc1,4,1.1,5%,3,3*,i
COc1cc2c(cc1OC)CN(C(=O)CSc1nnc3scc(-c4ccccc4)n13)CC2,6,0.98,6%,5,1.1,+
Cc1ccc(-c2nnc(SCC(=O)O)n2N)cc1,10,1,7%,12,1.1,i
Cc1cc(=O)n2[nH]c(-c3ccccc3Cl)cc2n1,25*,0.98,8%,0,1.1,i
Nc1cc(C(F)(F)F)ccc1C(=O)O,19,1.1,10%,0,2.1*,/
CCCCc1cc(=O)oc2cc(OCC(=O)N(CC)CC)ccc12,0,1.1,5%,9,2.2*,/
Cc1cccc(-n2cnc3c(c2=O)c2nc4ccccc4nc2n3Cc2ccco2)c1,20,1.1,20%,11,3.2*,i
SMILES,PMK inhibit,A340 absorber,NADH coupling,MK inhibit,Fluor 339 460,DPM-DC inhibit
O=C(O)c1ccc2c(c1)C(=O)N(C(Cc1ccc(O)cc1)C(=O)O)C2=O (configuration not stated),6,1,4%,7,1.1,i
Cc1nnc2ccc(N3CCC(C(N)=O)(N4CCCCC4)CC3)nn12,0,1.1,0%,1,1,i
COc1ccc2cc3cc(C(=O)NCCN4CCN(c5ccccc5F)CC4)oc3nc2c1,14,1.1,9%,3,5.1*,/
Cc1occc1-c1nnc(SCc2nnc(-c3ccc(Cl)cc3)o2)n1C,15,1,9%,8,1.1,i
Cc1ccc2oc3c(c(=O)c2c1)C(c1cccs1)N(CCCN(C)C)C3=O (configuration not stated),12,1.1,4%,0,1.2,i
c1ccc2c(c1)ncn2CCC1CCCCC1,5,1,7%,9,1.1,i
O=C(c1ccc2c(=O)n(-c3ccccc3)c(=O)[nH]c2c1)N1CCCCC1,0,1.1,2%,5,1.6,i
Oc1ccccc1/C=N/c1c(-c2ccco2)nc2ccccn12,11,1.1,6%,0,3.6*,/
O=C(CCn1c(=O)sc2ccccc21)NCc1ccco1,0,1.1,0%,0,1.1,i
Clc1ccc2c(c1)C1OCCC1C(c1ccco1)N2 (configuration not stated),10,1.1,9%,7,3.7*,/
COc1ccc(CNC(=O)c2cnc3scc(C)n3c2=O)cc1,13,1.2,9%,5,2.1*,/
Cc1cc2c(cc1C)NC(c1cccnc1)C1=C(CC(C)(C)CC1=O)N2 (configuration not stated),10,1.3,10%,11,0.96,i
Cc1ccc(S(=O)(=O)N2CCOCC2)cc1C(=O)N1CCOCC1,4,1,6%,2,1,i
Cc1csc2ncc(C(=O)NCc3ccco3)c(=O)n12,9,1.1,14%,6,3.8*,i
COc1ccc(-n2nc3cc(C)c(NC(=O)C(C)C)cc3n2)cc1,8,1,6%,3,5.1*,/
COc1ccc(N2C(=NC(C)=O)SC3CS(=O)(=O)CC32)cc1OC (configuration not stated),6,1,3%,2,1.2,i
COc1cccc(-n2c(SCC(=O)NCCc3ccccc3)nnc2-c2ccoc2C)c1,16,0.99,8%,8,1.1,i
CCC1(C)Cc2ccccc2-c2nc(NCCO)n(-c3ccccc3)c(=O)c21 (configuration not stated),2,1.1,7%,12,2.3*,/
COc1ccc(NS(=O)(=O)c2cccc(-c3nnc4n3CCCCC4)c2)cc1,0,1,1%,4,1.1,i
O=C(CSc1cc(Cl)ccc1Cl)NCC1CCCO1 (configuration not stated),25*,1,8%,0,1.1,i
COc1ccc(CNC2CC(=O)N(C)C2=O)cc1 (configuration not stated),1,1.1,2%,4,1.1,i
CC1CC(C)CN(CCCNC(=O)CNC(=O)Cn2ccc3ccccc3c2=O)C1 (configuration not stated),18,1,6%,1,1.1,i
CCN(c1c(C)n(C)n(-c2ccccc2)c1=O)S(C)(=O)=O,9,1,3%,8,1,i

# Bioassay records deposited in PubChem BioAssay by SRMLSC.
